In ChEMBL document CHEMBL3988442, “University of Dundee, Small-Polar-MMV Screening Library” (2021):
Potency and affinity values are given separately.

Target: Protein translocase subunit SecA (Escherichia coli (strain K12)) (UniProt P10408)
Assay: Assay to Identify E. coli SecA ATPase Inhibitors
Format: functional
Parameters: scale not given: direction of the effect not stated beside the values
Details: 30 µM

Chain of Protein translocase subunit SecA (Escherichia coli (strain K12)) (P10408 whole entry): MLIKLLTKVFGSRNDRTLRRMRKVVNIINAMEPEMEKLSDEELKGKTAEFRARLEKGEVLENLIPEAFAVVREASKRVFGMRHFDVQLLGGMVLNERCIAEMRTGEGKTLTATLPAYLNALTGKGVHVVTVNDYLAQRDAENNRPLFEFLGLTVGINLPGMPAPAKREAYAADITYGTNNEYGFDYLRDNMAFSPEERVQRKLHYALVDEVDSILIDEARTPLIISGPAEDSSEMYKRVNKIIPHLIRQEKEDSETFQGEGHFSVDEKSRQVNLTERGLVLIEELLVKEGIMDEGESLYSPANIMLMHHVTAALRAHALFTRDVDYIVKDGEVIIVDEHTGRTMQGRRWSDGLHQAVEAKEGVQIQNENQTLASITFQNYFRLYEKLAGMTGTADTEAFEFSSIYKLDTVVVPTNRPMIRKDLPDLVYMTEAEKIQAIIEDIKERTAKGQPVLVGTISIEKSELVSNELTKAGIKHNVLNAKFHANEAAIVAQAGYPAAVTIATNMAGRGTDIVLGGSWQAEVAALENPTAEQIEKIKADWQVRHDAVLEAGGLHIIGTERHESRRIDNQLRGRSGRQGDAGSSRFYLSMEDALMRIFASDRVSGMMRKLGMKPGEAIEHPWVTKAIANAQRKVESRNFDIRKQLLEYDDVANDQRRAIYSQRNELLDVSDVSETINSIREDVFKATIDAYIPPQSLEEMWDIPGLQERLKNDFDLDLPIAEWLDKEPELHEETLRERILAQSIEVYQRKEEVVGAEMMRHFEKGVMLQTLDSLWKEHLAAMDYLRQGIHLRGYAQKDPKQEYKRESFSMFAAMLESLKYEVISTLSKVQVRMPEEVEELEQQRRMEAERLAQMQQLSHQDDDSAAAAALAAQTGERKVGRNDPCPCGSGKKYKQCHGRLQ

| SMILES | Percent Effect [%] |
| --- | --- |
| CCS(=O)(=O)N1C[C@H]2CCC[C@@]2(COc2ccccn2)C1 | -2.05 |
| Cc1ccc(CNCCOc2ccc(S(C)(=O)=O)cc2)cc1 | -7.67 |
| Cn1nnc2cc(C(=O)N3CCCC3Cc3ccccc3)ccc21 (stereo not drawn) | -4.28 |
| Cn1cnnc1C1CCCN(C(=O)NCCOc2ccccc2)C1 (stereo not drawn) | -3.04 |
| Cc1ccc(-c2cccc(-c3ccn(CCN4CCCC4)n3)c2)nn1 | -0.771 |
| c1coc(-c2nnc(CN3CCCC(CN4CCCCCC4)C3)o2)c1 (stereo not drawn) | -4.64 |
| OC(CN1CCN(Cc2ccc(F)cc2)CC1)C1CC1 (stereo not drawn) | -4.82 |
| CCCNC(=O)c1ccc(NC(=O)c2cccc(OCC)c2)cc1 | 1.49 |
| Cc1cc(CN2CCOC(CN(C)c3cccnn3)C2)no1 (stereo not drawn) | -4.31 |
| Cc1noc(C)c1CN1CCN(C(=O)Cn2cncn2)CC1 | -5.62 |
| CC(C)(C)C(=O)N1CCC(c2nc(O)cc(-c3ccccn3)n2)CC1 | -0.499 |
| COc1cc(CNCc2ccc(C(C)O)cc2)cc2c1OCO2 (stereo not drawn) | -4.95 |
| c1cnc(-c2nc(CNCCn3cccn3)cs2)nc1 | -0.355 |
| O=C(NCCNc1ccccn1)N1CCSCC1 | -7.13 |
| O=C(CS(=O)(=O)c1ccccc1Cl)NC1CCCCNC1=O (stereo not drawn) | -6.72 |
| N#CC1(C(=O)NCCCNc2ccc(C(F)(F)F)cn2)CCCC1 | 0.186 |
| O=C1CCc2cc(-c3csc(CCN4CCCC4=O)n3)ccc2N1 | -2.58 |
| CCn1c(C(=O)N2CCN(C(=O)COC)CC2)cc2ccccc21 | -10.4 |
| CC(O)CC(C)(C)CNC(=O)NCc1cccc(-n2ccnc2)c1 (stereo not drawn) | -3.71 |
| CCS(=O)(=O)NCCNC(=O)c1cc(Cl)c2c(c1)OCCCO2 | -1.06 |

| SMILES | Percent Effect [%] |
| --- | --- |
| COc1c(CNCc2ccnc(N3CCCC3)c2)c(C)nn1C | -5.03 |
| C[C@H]1C[C@@H]2CCN(C(=O)c3ccncn3)C[C@H]2O1 | -5.91 |
| CCNC(=O)NC(=O)CSC(C)c1ccccc1F (stereo not drawn) | -2.26 |
| CN(Cc1ccsc1)C(=O)Nc1ccc(S(C)(=O)=O)nc1 | -2.7 |
| Cc1cc(F)ccc1OC1(C(=O)O)CCN(Cc2ccncc2)CC1 | -4.32 |
| COc1cc(NC(=O)Cn2ccc3sc(C)cc3c2=O)cc(OC)c1 | 0.749 |
| O=C(CCCc1nnc(-c2ccccc2)o1)N1CCN(CCO)CC1 | 0.944 |
| CNc1cc2c(nn1)CCN(C(=O)c1ccoc1)C2 | -0.747 |
| O=C1NC2(CCN(C(=O)c3ccccc3)CC2)CC1c1cccnc1 (stereo not drawn) | -4.51 |
| CNC(=O)[C@H]1C[C@@H]2CN(S(=O)(=O)c3ccccc3)C[C@@H]2N1C(C)=O | -5.14 |
| CC(=O)NCC(=O)N1Cc2nccn2CC(Cn2cccn2)C1 (stereo not drawn) | -2.33 |
| CCc1cnc2c(c1NCc1ccncc1)c(=O)n(C)c(=O)n2C | 0.985 |
| CCn1cnnc1C1CCN(C(=O)COCCc2ccccc2)CC1 | -1.96 |
| Cc1nc(C2CCCN(C(=O)CCCn3ccnc3C)C2)no1 (stereo not drawn) | -3.92 |
| O=C(c1cscn1)N1C[C@H]2CCCC(OCc3cccnc3)[C@H]2C1 (stereo partly drawn) | -5.26 |
| CSc1cccc(CNC(=O)C2CC(=O)N(CCN(C)C)C2)c1 (stereo not drawn) | 0.794 |
| COc1ccc(-c2noc(CN3CCOCC3C)n2)cc1OC (stereo not drawn) | -2.2 |
| OCC1CCCN1c1cc(NCCNc2ccccn2)ncn1 (stereo not drawn) | -3.44 |
| O=C(Nc1cc(F)ccc1OCC1CCCO1)c1ccccn1 (stereo not drawn) | -2.56 |

Target: T1, Ubiquitin-activating enzyme e1, putative (Leishmania donovani (strain BPK282A1)) (UniProt E9BSI1)
T1 sequence (whole entry): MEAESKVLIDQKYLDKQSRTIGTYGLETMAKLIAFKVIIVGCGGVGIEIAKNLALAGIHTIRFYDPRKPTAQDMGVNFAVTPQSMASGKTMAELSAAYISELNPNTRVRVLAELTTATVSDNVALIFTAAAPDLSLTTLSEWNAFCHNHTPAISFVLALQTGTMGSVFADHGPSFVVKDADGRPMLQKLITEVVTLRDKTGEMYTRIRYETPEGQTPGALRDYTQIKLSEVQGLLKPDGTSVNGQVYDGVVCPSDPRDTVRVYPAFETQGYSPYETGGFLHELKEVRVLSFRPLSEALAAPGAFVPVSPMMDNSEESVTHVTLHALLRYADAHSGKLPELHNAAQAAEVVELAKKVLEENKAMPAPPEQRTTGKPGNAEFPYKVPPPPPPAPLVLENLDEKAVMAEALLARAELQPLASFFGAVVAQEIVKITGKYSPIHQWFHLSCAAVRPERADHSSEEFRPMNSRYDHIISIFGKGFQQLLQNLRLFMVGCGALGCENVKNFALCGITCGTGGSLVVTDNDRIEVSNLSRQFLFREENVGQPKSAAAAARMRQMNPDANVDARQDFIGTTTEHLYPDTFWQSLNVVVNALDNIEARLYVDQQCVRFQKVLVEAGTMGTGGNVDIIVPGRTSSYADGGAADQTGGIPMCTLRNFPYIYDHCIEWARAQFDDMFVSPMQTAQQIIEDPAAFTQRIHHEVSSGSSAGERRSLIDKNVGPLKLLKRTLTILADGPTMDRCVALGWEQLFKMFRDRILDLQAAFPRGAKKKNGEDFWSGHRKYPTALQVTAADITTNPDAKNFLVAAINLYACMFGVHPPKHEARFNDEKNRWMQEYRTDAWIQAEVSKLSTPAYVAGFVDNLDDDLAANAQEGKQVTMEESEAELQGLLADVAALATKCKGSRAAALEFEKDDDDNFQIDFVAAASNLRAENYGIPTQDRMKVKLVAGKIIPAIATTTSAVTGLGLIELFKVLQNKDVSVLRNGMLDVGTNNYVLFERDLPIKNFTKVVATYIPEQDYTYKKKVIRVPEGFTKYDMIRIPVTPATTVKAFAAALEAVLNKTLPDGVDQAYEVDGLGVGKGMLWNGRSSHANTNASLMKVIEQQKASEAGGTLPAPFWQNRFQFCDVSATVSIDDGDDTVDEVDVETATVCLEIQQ
Assay: Leishmania donovani Ubiquitin Activating Enzyme (LdE1)
Format: functional
Parameters: scale not given: direction of the effect not stated beside the values
Details: 30 µM

| SMILES | Percent Effect [%] |
| --- | --- |
| CCS(=O)(=O)N1C[C@H]2CCC[C@@]2(COc2ccccn2)C1 | 12 |
| Cc1ccc(CNCCOc2ccc(S(C)(=O)=O)cc2)cc1 | -5.48 |
| Cn1nnc2cc(C(=O)N3CCCC3Cc3ccccc3)ccc21 (stereo not drawn) | 2.74 |
| Cn1cnnc1C1CCCN(C(=O)NCCOc2ccccc2)C1 (stereo not drawn) | 23.4 |
| Cc1ccc(-c2cccc(-c3ccn(CCN4CCCC4)n3)c2)nn1 | -8.11 |
| c1coc(-c2nnc(CN3CCCC(CN4CCCCCC4)C3)o2)c1 (stereo not drawn) | 7.89 |
| OC(CN1CCN(Cc2ccc(F)cc2)CC1)C1CC1 (stereo not drawn) | 8.22 |
| CCCNC(=O)c1ccc(NC(=O)c2cccc(OCC)c2)cc1 | -5.41 |
| Cc1cc(CN2CCOC(CN(C)c3cccnn3)C2)no1 (stereo not drawn) | 0 |
| Cc1noc(C)c1CN1CCN(C(=O)Cn2cncn2)CC1 | 5.41 |
| CC(C)(C)C(=O)N1CCC(c2nc(O)cc(-c3ccccn3)n2)CC1 | 12.2 |
| COc1cc(CNCc2ccc(C(C)O)cc2)cc2c1OCO2 (stereo not drawn) | 18.9 |
| c1cnc(-c2nc(CNCCn3cccn3)cs2)nc1 | -2.63 |
| O=C(NCCNc1ccccn1)N1CCSCC1 | 5.41 |
| O=C(CS(=O)(=O)c1ccccc1Cl)NC1CCCCNC1=O (stereo not drawn) | 13 |
| N#CC1(C(=O)NCCCNc2ccc(C(F)(F)F)cn2)CCCC1 | -2.63 |
| O=C1CCc2cc(-c3csc(CCN4CCCC4=O)n3)ccc2N1 | 20.8 |
| CCn1c(C(=O)N2CCN(C(=O)COC)CC2)cc2ccccc21 | 13 |
| CC(O)CC(C)(C)CNC(=O)NCc1cccc(-n2ccnc2)c1 (stereo not drawn) | 0 |
| CCS(=O)(=O)NCCNC(=O)c1cc(Cl)c2c(c1)OCCCO2 | 8.11 |

| SMILES | Percent Effect [%] |
| --- | --- |
| COc1c(CNCc2ccnc(N3CCCC3)c2)c(C)nn1C | 3.8 |
| C[C@H]1C[C@@H]2CCN(C(=O)c3ccncn3)C[C@H]2O1 | 0 |
| CCNC(=O)NC(=O)CSC(C)c1ccccc1F (stereo not drawn) | 0 |
| CN(Cc1ccsc1)C(=O)Nc1ccc(S(C)(=O)=O)nc1 | 22.8 |
| Cc1cc(F)ccc1OC1(C(=O)O)CCN(Cc2ccncc2)CC1 | 16 |
| COc1cc(NC(=O)Cn2ccc3sc(C)cc3c2=O)cc(OC)c1 | 0 |
| O=C(CCCc1nnc(-c2ccccc2)o1)N1CCN(CCO)CC1 | 5.06 |
| CNc1cc2c(nn1)CCN(C(=O)c1ccoc1)C2 | 7.79 |
| O=C1NC2(CCN(C(=O)c3ccccc3)CC2)CC1c1cccnc1 (stereo not drawn) | -2.74 |
| CNC(=O)[C@H]1C[C@@H]2CN(S(=O)(=O)c3ccccc3)C[C@@H]2N1C(C)=O | 7.79 |
| CC(=O)NCC(=O)N1Cc2nccn2CC(Cn2cccn2)C1 (stereo not drawn) | -2.7 |
| CCc1cnc2c(c1NCc1ccncc1)c(=O)n(C)c(=O)n2C | 8.22 |
| CCn1cnnc1C1CCN(C(=O)COCCc2ccccc2)CC1 | 7.79 |
| Cc1nc(C2CCCN(C(=O)CCCn3ccnc3C)C2)no1 (stereo not drawn) | -5.2 |
| O=C(c1cscn1)N1C[C@H]2CCCC(OCc3cccnc3)[C@H]2C1 (stereo partly drawn) | 5.33 |
| CSc1cccc(CNC(=O)C2CC(=O)N(CCN(C)C)C2)c1 (stereo not drawn) | 5.33 |
| COc1ccc(-c2noc(CN3CCOCC3C)n2)cc1OC (stereo not drawn) | 18.9 |
| OCC1CCCN1c1cc(NCCNc2ccccn2)ncn1 (stereo not drawn) | 5.48 |
| O=C(Nc1cc(F)ccc1OCC1CCCO1)c1ccccn1 (stereo not drawn) | 2.6 |
